Assay outcomes from PubChem.
This is a sample that favours compounds with a hit; in the whole collection about 1.8% have one here.
Vc quorum ag-1 = quorum light induction in luxS cqsA deficient V. cholerae. V. cholerae BH1578 lux reporter, luminescence, 6 h. 350,000 compounds, 0.16% hits. activation, % at 18.7 µM; in the data active means activation mostly above about 9.7%, no sharp cut-off
MazEF act = activators of E. coli MazEF toxin-antitoxin RNase | P0AE70 | activation, % at 20 µM | FAM/BHQ RNA-DNA oligo cleavage fluorescence, 5 h | 350,000 compounds, 0.32% hits; in the data active means activation above about 50%
Target sequence (P0AE70 whole entry, looked up): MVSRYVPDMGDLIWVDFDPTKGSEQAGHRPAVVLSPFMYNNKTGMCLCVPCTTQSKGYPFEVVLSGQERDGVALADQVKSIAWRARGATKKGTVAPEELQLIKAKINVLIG
CCHF vOTU inh = blocks the CCHF virus ovarian tumor domain protease; 370,000 compounds, 0.55% hits; CCHFV vOTU protease, Pep-AMC fluorescence; inhibition, % at 11.5 µM; AID 651958; in the data active means inhibition above about 30%; further: 0% = vehicle wells with enzyme and 100% = no enzyme wells
DUSP3 inh = blocks human VHR1 dual specificity phosphatase; P51452; recombinant VHR phosphatase, pNPP absorbance; inhibition, % at 13.3 µM; 290,000 compounds, 0.52% hits; AID 1654; in the data active means inhibition above about 50%
Target sequence (P51452 whole entry, looked up): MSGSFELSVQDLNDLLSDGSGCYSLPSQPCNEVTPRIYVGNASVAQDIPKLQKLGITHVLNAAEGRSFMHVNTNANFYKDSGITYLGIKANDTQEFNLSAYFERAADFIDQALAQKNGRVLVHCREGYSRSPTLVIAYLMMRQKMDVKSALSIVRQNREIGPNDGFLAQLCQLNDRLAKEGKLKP
Y pestis TopoI = Y. pestis Topo-I inhibition via cleavage products; activity, % at 10 µM; Y. pestis Topo-I cleavage product accumulation, plate reader; 360,000 compounds, 0.064% hits; in the data active means activity above about 50%, passing the limit was not always enough
PrPC TRFRET = reduces human prion protein on the cell surface. P04156. cell surface PrPC, TR-FRET read-out. inhibition, % at 13.8 µM. 370,000 compounds, 0.43% hits. AID 720596; in the data active means inhibition above about 24%; further: 0% = median of the test wells and 100% = reference compound wells
Vc quorum ag-2 = quorum light induction in BH1578 reporter strain; V. cholerae BH1578 lux reporter, luminescence, 6 h; activation, % at 50 µM; AID 602243; 620 tested, under 10 active; shares compounds with Vc quorum ag-1; call rule not given here
HeLa tox = kills HeLa cells within 24 hours | 25 tested, under 10 active | HeLa viability, CellTiter-Glo ATP luminescence | activity change, negative = cytotoxicity, % at 35 µM | shares compounds with Vc quorum ag-1;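 active means signal drop with fitted half-maximal concentration at or below twice the highest valid dose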
* marks the source's active call; other numbers are inactive results; i = inactive; x = no result shown.

SMILES	Vc quorum ag-1	MazEF act	CCHF vOTU inh	DUSP3 inh	Y pestis TopoI	PrPC TRFRET	Vc quorum ag-2	others
NS(=O)(=O)c1ccc(N/C=C\C(=O)c2ccc(F)cc2)cc1	2	5	12	34	-2	-2	x
COCCNc1nc2c(c(=O)n(Cc3ccc(OC)cc3)c(=O)n2C)n1C	14	9	-2	-10	2	-6	0
Cc1cc(NC(=O)Cc2cn(Cc3ccccc3)c3ccccc23)ccc1Oc1cccnc1	x	x	13	x	x	11	x
CN1C(=O)[C@@H]2[C@H](C1=O)[C@@H]1C(=O)Nc3ccccc3C(=O)N1[C@@H]2c1ccc(F)cc1	0	2	-2	1	0	-2	x
COc1cccc(NC(=O)c2nc(SC)ncc2Cl)c1	0	-4	10	22	2	0	x
O=C(O)c1[nH]c2ccccc2c1NS(=O)(=O)Cc1ccccc1	7	11	-6	-6	17	5	0
COCC#Cc1cnc2c(c1)C(=O)N([C@H](C)CO)C[C@H](C)[C@@H](CN(C)S(=O)(=O)c1ccccc1)O2	i	6	-7	x	-4	4	x
CCC(=O)N1CCC1(C)C(=O)Nc1cccc2cccnc12 (centres undefined)	i	x	1	x	-2	-10	x
O=C(NCCCN1CCCC1=O)c1ccc2c(c1)NC(=O)C(N1CCOCC1)S2 (centres undefined)	2	-19	10	-5	-1	-4	x
CCN1CCc2c(sc(NC(=O)Cc3ccccc3)c2C(N)=O)C1	-1	10	4	33	-5	-13	x
O=C(NC1CCCCC1)C(=O)c1c[nH]c2ccccc12	474*	7	14	0	6	3	i
CCCCOC(=O)Nc1nnc(/C=C/c2ccc(OC)cc2)s1	0	-4	0	0	53*	7	x
CCCCc1cc2c(cc1NC(=O)CN1CCCCC1)OCCO2	14	-5	2	6	19	3	0
CCn1nnc(NCc2ccc(C)cc2)n1	x	x	x	x	x	x	x	HeLa tox=10
O=C(O)C1C2CCC(C2)C1C(=O)Nc1cc(F)ccc1F (centres undefined)	17*	4	-7	12	4	3	0
COC(=O)c1c(-c2ccc(Br)cc2)noc1N	17*	-1	-8	28	5	-4	10
CCN1C(=O)CC(N2CCN(c3ccc(C(=O)c4ccncc4)cc3)CC2)C1=O (centres undefined)	-3	-2	-12	19	-1	-18	x
Cc1ccc(N/N=C/c2cccnc2)cc1	0	4	4	-3	2	16	x
O=C(CSC1CCc2ccccc21)NNC(=O)Nc1ccc(Cl)cc1 (centres undefined)	x	x	-8	x	x	8	x
Cc1ccc2nc(NCCc3ccccc3)c3nncn3c2c1	111*	-15	-5	-10	6	4	1
Cc1ccc(C(=O)OCC(=O)NCCNC(=O)COC(=O)c2ccc(C)s2)s1	12	2	-10	x	1	3	0
CCc1ccc(C#CC2=CC(=O)CC(C)(C)C2)cc1	-1	4	7	x	30	-1	x
CC1(c2ccccc2)NC(=O)N(CC(=O)N(CC(=O)Nc2ccccc2C(F)(F)F)Cc2ccco2)C1=O (centres undefined)	-1	3	7	x	-4	-5	x
CC(C)c1ccc(OCC(=O)NC2CCCC2)cc1	x	-3	12	-2	8	4	i
CCN(CC)c1ccc(Nc2nc(-c3cccnc3)cs2)cc1	2	10	3	57*	8	0	x
SMILES	Vc quorum ag-1	MazEF act	CCHF vOTU inh	DUSP3 inh	Y pestis TopoI	PrPC TRFRET	Vc quorum ag-2	others
O=C(O)c1ccc(Cl)c(S(=O)(=O)NCc2ccco2)c1	-1	0	0	-12	-1	-5	x
CCCc1c(-c2cccc(Cl)c2)ncn1Cc1cccc(-c2ccccc2)c1	x	x	9	x	x	4	x
O=C(COC(=O)c1ccc(O)cc1)c1ccc2c(c1)OCCO2	14	-1	-6	x	2	5	6
COc1ccc(NS(=O)(=O)c2cccc(C(=O)N3CCCC(C)C3)c2)cc1 (centres undefined)	19	9	-7	x	-1	-6	0
CCC1Nc2ncnc(N3CCN(c4ccccc4)CC3)c2N(Cc2ccccc2)C1=O (centres undefined)	6	0	8	x	14	-1	0
CCOc1ccc(NC(=O)Nc2cc(OCC(F)(F)F)cc(OCC(F)(F)F)c2)cc1	0	6	12	21	5	10	x
O=C(Nc1nccs1)C(NS(=O)(=O)c1ccc(Br)s1)c1ccccc1 (centres undefined)	25*	6	7	5	-9	-2	0
Cn1c(O)c(N=Nc2ccccc2)c2ccccc21	-13	-7	-6	-3	2	-3	x
CC(C)N1CCc2c(sc(NC(=O)C(F)(F)F)c2-c2nc3ccccc3s2)C1	x	x	x	x	x	-1	x
CCc1ccc(N2C(=O)C[C@@](C#N)(C(=O)OC)[C@H]2c2ccccc2)cc1	x	x	-5	x	x	-8	x
COC(=O)C12C=C3CC(c4ccc(OC)cc4)=C3C(=O)N1Cc1[nH]c3ccccc3c1C2 (centres undefined)	x	x	-11	x	x	-7	x
COc1ccc(CNC(=O)CC(C)c2ccccc2)cc1 (centres undefined)	-2	8	-4	1	5	0	x
Cc1ccc(OCCC(=O)OCC(=O)Nc2ccc3c(c2)OCO3)cc1	14	4	7	x	0	1	0
CN(CC(=O)Nc1ccccc1Br)C(=O)CN1CCN(Cc2ccc(Cl)cc2)CC1	i	-3	-3	x	1	-10	x
CC1(C)NC(=O)N(CCOCCOc2ccc3ccccc3c2Br)C1=O	14	-12	-2	14	14	-25	1
CC(C)Cc1nnc(NC(=O)c2cc(S(=O)(=O)N(C)C)ccc2N2CCCC2)s1	-5	10	9	10	26	-1	x
Cc1ccc(C(=O)OCC(=O)NC2CCCC2)cc1	x	6	9	-15	2	0	i	HeLa tox=11
N#C/C(=C(/O)c1ccco1)c1nc2ccccc2s1	-1	-9	0	-26	2	6	x
Cc1ccc(S(=O)(=O)NCCC(=O)O)cc1	33*	0	-8	-2	2	-1	0
CCOC(=O)c1c(C)[nH]c(C(=O)COC(=O)C2(C)CC2(Cl)Cl)c1C (centres undefined)	12	0	5	8	1	5	0
C[C@@H](NC(=O)[C@@H]1CCCN1C(=O)OC(C)(C)C)c1ccccc1	x	x	6	x	x	-5	x
CC(C)OC(=O)CSc1nnc(CNc2cccc(Cl)c2)n1C	-5	-13	19	22	-6	0	x
